The source of these data is PubChem BioAssay (EPA / NIEHS).

By AC50 is commonly meant the midpoint of the concentration-response curve, whichever way the signal moves.

The nature of experiment [1]: APR_HepG2_P-H2AX_72hr: Apredica 72-hour HepG2 Assay for H2AX Phosphorylation (AID 2282916).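 Note: phospho-histone H2A.x immunostain intensity per cell marking DNA damage.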 The conditions noted are these: imaging, actives raise or lower the signal. The method, boiled down:
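Following 72 hr treatment with 0.39–200 uM compound, HepG2 cells were formaldehyde-fixed, permeabilized and stained for phospho-H2A.x; signal was measured by high-content imaging and fitted bidirectionally against DMSO controls.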

A short description of experiment [2]: APR_HepG2_MitoMembPot_72hr: Apredica 72-hour HepG2 Assay for Mitochondrial Membrane Potential (AID 2282917). The conditions noted are these: imaging, actives raise or lower the signal. Put shortly: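 Membrane potential read by MitoTracker Red CMXRos (250 nM, 30 min, pre-fixation) fluorescence imaging of HepG2 after 72 hr exposure. Ten concentrations, 0.39–200 uM, duplicate wells, 0.5% DMSO; fitted in both directions against DMSO baseline.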

The nature of experiment [3]: APR_HepG2_MitoticArrest_72hr: Apredica 72-hour HepG2 Assay for Mitotic Arrest (AID 2282918). The conditions noted are these: high-content imaging, actives raise or lower the signal. The method, boiled down:
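Read-out is phospho-histone H3 immunofluorescence with Hoechst nuclear segmentation, imaged at 20x. Human HepG2 liver cells received ten concentrations (0.39–200 uM, final DMSO 0.5% v/v) for 72 hr before fixation. Gain or loss of signal was fitted relative to DMSO.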

Experiment [4] is described as follows: APR_HepG2_MicrotubuleCSK_72hr: Apredica 72-hour HepG2 Assay for Microtubule CSK Stabilty (AID 2282919). The conditions noted are these: HepG2 microtubule cytoskeleton, high-content imaging, actives raise or lower the signal. Put shortly: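 Read-out is tubulin fluorescence intensity from high-content imaging of HepG2 cells, with nuclei identified by Hoechst 33342. Treatment lasts 72 h at 0.39–200 uM, and curves are fitted bidirectionally against the DMSO negative control.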

The nature of experiment [5]: APR_HepG2_P-H2AX_24hr: Apredica 24-hour HepG2 Assay for H2AX Phosphorylation (AID 2282920). The conditions noted are these: high-content imaging, actives raise or lower the signal. The method, boiled down: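 HepG2, 24 hr, cpd 0.39–200 uM (10 conc, duplicate), DMSO 0.5% v/v final. Fix 3.7% formaldehyde, Triton X-100 permeabilize, anti-phospho-H2A.x 1:200 + Hoechst 2 ug/mL. Imaged, bidirectional fit vs DMSO.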

Experiment [6] is described as follows: APR_HepG2_StressKinase_72hr: Apredica 72-hour HepG2 Assay for Stress Kinase (AID 2282921). As to conditions: HepG2 stress kinase (phospho-c-Jun) imaging, actives raise or lower the signal. Put shortly: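 Fluorescence intensity of Cy3-tagged anti-phospho-c-Jun antibody, quantified per cell from Hoechst-defined nuclei across six images per well, served as the read-out following 72 h exposure (0.39–200 uM, 0.5% v/v DMSO).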

The nature of experiment [7]: APR_HepG2_StressKinase_24hr: Apredica 24-hour HepG2 Assay for Stress Kinase (AID 2282922). The conditions noted are these: HepG2 stress kinase (phospho-c-Jun) imaging, actives raise or lower the signal. The method, boiled down:
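HepG2, 24 hr dosing, 0.39–200 uM in duplicate, 0.5% DMSO; formaldehyde fix (3.7%), 0.5% Triton X-100; anti-phospho-c-Jun + Cy3 secondary, Hoechst counterstain; ArrayScan imaging; bidirectional curve fit vs DMSO baseline.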

A short description of experiment [8]: APR_HepG2_MitoMass_72hr: Apredica 72-hour HepG2 Assay for Mitochondrial Mass (AID 2282924).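 Note: MitoTracker Red CMXRos stain intensity per cell imaged as mitochondrial mass.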 As to conditions: high-content imaging, actives raise or lower the signal. The method, boiled down: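 HepG2, 72 hr cmpd, 10 conc 0.39–200 uM in dup, DMSO 0.5% v/v. MitoTracker Red CMXRos 250 nM 30 min pre-fix; formaldehyde 3.7% fix 30 min RT. HCS imaging, gain/loss fit vs DMSO.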

Experiment [9] in a line: APR_HepG2_NuclearSize_72hr: Apredica 72-hour HepG2 Assay for Nuclear Size (AID 2282925). The conditions noted are these: high-content imaging, actives raise or lower the signal. The method, boiled down:
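HepG2; cpd 0.39–200 uM, 10 conc, duplicate; 72 h; DMSO 0.5% v/v; fix 3.7% formaldehyde 30 min RT; Triton permeabilization; Hoechst 2 ug/mL; HCS imaging 20x; nuclear diameter; gain/loss fit vs DMSO.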

Experiment [10] in a line: ATG_CRE_CIS: Attagene CIS-FACTORIAL HepG2 Assay for human cAMP Responsive Element (CRE) binding protein 3 (AID 2282926). The conditions noted are these: HepG2 CRE cis-reporter, Attagene multiplexed mRNA; actives raise or lower the signal. Put shortly: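 Human liver HepG2, transient MRTU transfection, 24 h compound exposure. Total RNA → oligo(dT) RT → PCR → 6-FAM primer extension → HpaI cut → CE. Activity called both directions vs DMSO.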

For experiment [11], the target named is CCAAT/enhancer-binding protein beta (Homo sapiens) (UniProt P17676). As to the kind of experiment: ATG_C_EBP_CIS: Attagene CIS-FACTORIAL HepG2 Assay for human CCAAT/Enhancer Binding Protein (C/EBP) beta (AID 2282927). As to conditions: HepG2 Attagene cis-factorial transcription factor reporter; actives raise or lower the signal. Put shortly: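 Changes in reporter mRNA, rather than exogenous chimeric receptor activity, reflect native C/EBP signalling in transfected HepG2 cells dosed for 24 h; transcripts are detected by RT-PCR and capillary electrophoresis.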

Experiment [12] can be described thus: ATG_CMV_CIS: Attagene CIS-FACTORIAL HepG2 Assay for human CMV (Internal Marker) (AID 2282928).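 Note: endpoint acts as a background internal control marker rather than a target.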 As to conditions: HepG2 CMV promoter reporter, transcription factor profiling; actives raise or lower the signal. Put shortly: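 After transient transfection of HepG2 with reporter transcription units driven by cis-regulatory promoters, cells receive test chemical for 24 h. Labeled reporter amplicons, digested with HpaI, are sized and quantified by capillary electrophoresis against DMSO.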

Experiment [13] is described as follows: ATG_DR4_LXR_CIS: Attagene CIS-FACTORIAL HepG2 Assay for human Liver X Receptor (LXR), DR4 submotif (AID 2282929). The conditions noted are these: HepG2 Attagene DR4 cis-reporter, mRNA transcription; actives raise or lower the signal. Put shortly: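 The endpoint is DR4-element-driven reporter transcripts after 24 h chemical exposure of transfected HepG2 cells. These were measured via RT-PCR and capillary electrophoresis, and gain or loss of signal was fitted relative to DMSO controls.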

The target in experiment [14] is Aryl hydrocarbon receptor (Homo sapiens) (UniProt P35869). The experiment is described as follows: ATG_Ahr_CIS: Attagene CIS-FACTORIAL HepG2 Assay for human Aryl Hydrocarbon Receptor (Ahr) (AID 2282930). The conditions noted are these: HepG2 AhR cis-factorial reporter transcription; actives raise or lower the signal. Put shortly: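 HepG2, transient MRTU (cis) transfection, 24 h exposure. RNA → cDNA → PCR → 6-FAM primer extension → HpaI 2 h 37 C → CE. Fit: bidirectional, DMSO baseline.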

A short description of experiment [15]: ATG_AP_1_CIS: Attagene CIS-FACTORIAL HepG2 Assay for human Activator Protein 1 (AP-1) (AID 2282931). The conditions noted are these: HepG2 Attagene cis-factorial AP-1 reporter mRNA; actives raise or lower the signal. The method, boiled down: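 Readout is reporter transcript level from endogenous transcription factor activity, quantified by RT-PCR with fluorescent primer extension and capillary electrophoresis. Transiently transfected HepG2 cells, 24 h exposure. Curves fitted both directions versus DMSO.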

Experiment [16] in a line: ATG_AP_2_CIS: Attagene CIS-FACTORIAL HepG2 Assay for human Activator Protein 2 (AP-2) (AID 2282932). The conditions noted are these: HepG2 AP-2 cis-reporter, Attagene transcription factor profiling; actives raise or lower the signal. The method, boiled down: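 Step one: transient transfection of HepG2 with reporter transcription units. Step two: 24 h chemical exposure. Step three: RNA extraction, RT-PCR, labelled fragment analysis by capillary electrophoresis; DMSO serves as baseline.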

The target of experiment [17] is Retinoic acid receptor alpha (Homo sapiens) (UniProt P10276). The experiment is described as follows: ATG_DR5_RAR_CIS: Attagene CIS-FACTORIAL HepG2 Assay for human Retinoic Acid Receptor Alpha (RARE), DR5 submotif (AID 2282934).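 For AC50: reporter responds to endogenous RAR alpha beta and gamma in HepG2 not RARA alone.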 The conditions noted are these: HepG2 Attagene cis-factorial RARE DR5 reporter, mRNA; actives raise or lower the signal. The method, boiled down: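 HepG2, transient cis-reporter transfection, 24 h exposure. mRNA readout: RT-PCR, FAM label, HpaI cut, capillary electrophoresis. DMSO baseline, gain/loss fitting.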

Experiment [18] has as its target Transcription factor E2F1 (Homo sapiens) (UniProt Q01094). As to the kind of experiment: ATG_E2F_CIS: Attagene CIS-FACTORIAL HepG2 Assay for human E2F Transcription Factor 1 (AID 2282935). The conditions noted are these: HepG2 Attagene cis-reporter, E2F reporter RNA transcripts; actives raise or lower the signal. The method, boiled down:
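Total RNA from 24 h-treated, reporter-transfected HepG2 cells undergoes DNase I treatment, oligo(dT) reverse transcription, PCR and 6-FAM primer extension before capillary electrophoresis.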

A short description of experiment [19]: APR_HepG2_p53Act_72hr: Apredica 72-hour HepG2 Assay for p53 Activation (AID 2282923).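 Note: average cellular p53 protein immunofluorescence intensity in HepG2 cells.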 The conditions noted are these: high-content imaging, actives raise or lower the signal. Put shortly:
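HepG2 monolayers receive test compounds in duplicate at ten concentrations (0.39 through 200 uM) for 72 hr. They are then formaldehyde-fixed, antibody-labelled for p53, Hoechst-stained and imaged, with activity fitted bidirectionally versus DMSO.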

Experiment [20] can be described thus: ATG_BRE_CIS: Attagene CIS-FACTORIAL HepG2 Assay for human Bone Morphogenetic Protein (BMP) Response Element (BRE) (AID 2282933). The conditions noted are these: HepG2 BMP response element reporter, Attagene transcription factor profiling; actives raise or lower the signal. The method, boiled down: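 HepG2 cells transiently transfected with multiplexed cis-element reporter units were dosed with chemical for 24 h. Reporter mRNA was measured by RT-PCR with fluorescent labelling, HpaI digestion and capillary electrophoresis; bidirectional fitting relative to DMSO.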

Several values for one entry are separate records, joined by “and”; a condition that tells them apart may be missing. Equal values may be shown once. Some compounds were tested as several samples or in several runs, with calls that do not always agree. Activity calls are given as the source filed them. Rule for the calls: active = hit-call score of the fitted dose curve at least 0.9, where 1 is the maximum; inactive = score below 0.9.

Sequence of Aryl hydrocarbon receptor (Homo sapiens) (P35869 whole entry, looked up): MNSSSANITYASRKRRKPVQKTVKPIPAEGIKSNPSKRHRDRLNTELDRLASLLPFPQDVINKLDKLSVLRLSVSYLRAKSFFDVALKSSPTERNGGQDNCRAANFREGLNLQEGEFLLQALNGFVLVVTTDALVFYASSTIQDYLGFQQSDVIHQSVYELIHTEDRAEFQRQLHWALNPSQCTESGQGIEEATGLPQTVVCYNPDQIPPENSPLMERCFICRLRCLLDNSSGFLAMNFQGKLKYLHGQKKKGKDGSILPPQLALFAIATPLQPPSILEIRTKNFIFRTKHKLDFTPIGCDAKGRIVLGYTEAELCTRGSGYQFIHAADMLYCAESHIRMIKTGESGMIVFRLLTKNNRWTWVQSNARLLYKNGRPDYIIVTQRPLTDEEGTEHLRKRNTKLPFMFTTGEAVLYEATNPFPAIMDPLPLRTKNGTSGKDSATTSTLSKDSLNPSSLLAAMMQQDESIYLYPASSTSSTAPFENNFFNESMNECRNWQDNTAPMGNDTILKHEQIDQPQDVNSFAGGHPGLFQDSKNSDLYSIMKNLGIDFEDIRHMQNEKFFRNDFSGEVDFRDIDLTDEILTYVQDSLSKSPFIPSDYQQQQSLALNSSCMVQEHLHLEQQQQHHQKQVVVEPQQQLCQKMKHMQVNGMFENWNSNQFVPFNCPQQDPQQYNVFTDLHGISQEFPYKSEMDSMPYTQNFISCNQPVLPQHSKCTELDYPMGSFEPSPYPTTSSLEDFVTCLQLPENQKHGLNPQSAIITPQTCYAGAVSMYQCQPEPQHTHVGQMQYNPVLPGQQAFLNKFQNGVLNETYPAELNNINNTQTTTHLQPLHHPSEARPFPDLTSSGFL
Sequence of Retinoic acid receptor alpha (Homo sapiens) (P10276 whole entry, looked up): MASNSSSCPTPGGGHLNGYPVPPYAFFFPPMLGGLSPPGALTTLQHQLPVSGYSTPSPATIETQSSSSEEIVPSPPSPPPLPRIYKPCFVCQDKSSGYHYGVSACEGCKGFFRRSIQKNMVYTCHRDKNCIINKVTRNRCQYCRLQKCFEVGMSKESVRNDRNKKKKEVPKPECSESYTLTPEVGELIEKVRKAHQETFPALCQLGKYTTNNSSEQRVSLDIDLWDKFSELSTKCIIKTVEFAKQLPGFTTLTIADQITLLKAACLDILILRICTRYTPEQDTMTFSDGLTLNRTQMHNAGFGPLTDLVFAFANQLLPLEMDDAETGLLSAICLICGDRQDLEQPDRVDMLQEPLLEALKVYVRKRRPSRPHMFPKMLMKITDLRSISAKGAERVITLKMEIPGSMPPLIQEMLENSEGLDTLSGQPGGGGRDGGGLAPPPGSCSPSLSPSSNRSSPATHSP
Sequence of CCAAT/enhancer-binding protein beta (Homo sapiens) (P17676 whole entry, looked up): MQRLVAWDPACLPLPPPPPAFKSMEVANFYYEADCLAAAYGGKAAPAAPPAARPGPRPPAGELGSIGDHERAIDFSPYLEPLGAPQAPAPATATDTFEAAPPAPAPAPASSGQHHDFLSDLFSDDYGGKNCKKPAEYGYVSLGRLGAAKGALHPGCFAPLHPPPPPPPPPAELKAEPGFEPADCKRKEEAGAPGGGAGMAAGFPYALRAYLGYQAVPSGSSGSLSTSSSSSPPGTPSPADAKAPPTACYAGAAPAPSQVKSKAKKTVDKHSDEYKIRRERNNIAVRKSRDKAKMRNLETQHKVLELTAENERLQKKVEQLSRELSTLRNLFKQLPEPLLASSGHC
Sequence of Transcription factor E2F1 (Homo sapiens) (Q01094 whole entry, looked up): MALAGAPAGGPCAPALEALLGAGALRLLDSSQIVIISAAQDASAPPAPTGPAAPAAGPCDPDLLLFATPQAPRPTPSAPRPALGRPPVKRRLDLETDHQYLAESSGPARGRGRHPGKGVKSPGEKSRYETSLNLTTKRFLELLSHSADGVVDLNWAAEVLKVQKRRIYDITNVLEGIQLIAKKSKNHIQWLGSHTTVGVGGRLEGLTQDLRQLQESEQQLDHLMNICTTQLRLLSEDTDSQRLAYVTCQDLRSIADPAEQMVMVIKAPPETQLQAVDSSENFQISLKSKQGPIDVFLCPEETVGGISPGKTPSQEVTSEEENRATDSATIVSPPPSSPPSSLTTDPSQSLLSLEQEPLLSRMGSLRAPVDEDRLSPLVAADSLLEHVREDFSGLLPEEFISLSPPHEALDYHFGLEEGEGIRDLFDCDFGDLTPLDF

For `Cc1ccccc1CO[C@@H]1C[C@@]2(C(C)C)CC[C@]1(C)O2`, the call in experiment [1], in experiment [2], in experiment [3], in experiment [4], in [5] and in experiment [6] was inactive. Besides, the compound was called inactive in [7], in experiment [8], in experiment [9], in experiment [10], in experiment [11] and in experiment [12]. Further, the compound was called inactive in experiment [13], in [14], in experiment [15], in experiment [16], in [17] and in [18].

With `c1cc2ccc3cccc4ccc(c1)c2c34`, the AC50 in experiment [1] is 104 µM (active); in experiment [9], 113 µM (active); in experiment [14], 68.7 µM (active); in [17] it was 7.9 µM (active). Also, the compound was called inactive in [2], in [3], in [4], in [5], in experiment [6] and in [7]. Further, the call in experiment [19], in experiment [8], in [10], in experiment [11], in experiment [12] and in experiment [13] was inactive. Further, the compound was called inactive in experiment [15], in experiment [16], in experiment [20] and in [18].

As for `CCOC(=O)C(O)(c1ccc(Cl)cc1)c1ccc(Cl)cc1`, the AC50 in [1] is 48.1 µM (active); in [3] it was 48.5 µM (active); in experiment [5] it was 77.5 µM (active); in [19], 49.4 µM (active); in experiment [9], 105 µM (active); in [13] it was 8.72 µM (active). Besides, the AC50 in experiment [14] is 8.63 µM (active). Besides, the compound was classed as inactive in experiment [2], in experiment [4], in experiment [6], in experiment [7], in [8] and in experiment [10]. For the same compound, the outcome in [11], in experiment [12], in [15], in experiment [16], in experiment [17] and in [18] was inactive.

On to `O=C(N[C@H]1CN2CCC1CC2)c1cc2ccoc2cn1`, for which the call in [1], in experiment [2], in experiment [3], in experiment [4], in experiment [5] and in experiment [6] was inactive. In addition, the compound was called inactive in experiment [7], in experiment [19], in experiment [8], in experiment [9], in experiment [10] and in [11]. Besides, the compound was classed as inactive in [12], in [13], in experiment [14], in experiment [15], in experiment [16] and in experiment [17]. For the same compound, the compound was called inactive in [18].

With `NS(=O)(=O)C(F)(F)C(F)(F)C(F)(F)C(F)(F)C(F)(F)C(F)(F)C(F)(F)C(F)(F)F`, the concentration at half-maximal activity (AC50) in [1] is 99.3 µM (active); in experiment [2] it was 102 µM (active); in experiment [3], 77.9 µM (active); in [19] it was 61.7 µM (active); in [10] it was 44.3 µM (active) and 40.2 µM (active) and 32.2 µM (active); in [11], 36.3 µM (active) and 24.3 µM (active). Moreover, the concentration at half-maximal activity (AC50) in experiment [12] is 40.4 µM (active) and 227 µM (active) and 21.6 µM (active); in experiment [13], 33.4 µM (active) and 105 µM (active); in experiment [15], 29.9 µM (active) and 262 µM (active) and 17 µM (active); in experiment [17], 40.4 µM (active) and 29.7 µM (active). Besides, the call in [4], in [6], in experiment [7], in experiment [8], in [9] and in experiment [11] was inactive. The compound was classed as inactive in experiment [13], in experiment [14], in experiment [16], in [17] and in experiment [18].
